This note sets out measurements from PubChem BioAssay AID651650 (Sanford-Burnham Center for Chemical Genomics, 2012).

Chain of Neuropilin-1 (Homo sapiens) (O14786 whole entry, looked up): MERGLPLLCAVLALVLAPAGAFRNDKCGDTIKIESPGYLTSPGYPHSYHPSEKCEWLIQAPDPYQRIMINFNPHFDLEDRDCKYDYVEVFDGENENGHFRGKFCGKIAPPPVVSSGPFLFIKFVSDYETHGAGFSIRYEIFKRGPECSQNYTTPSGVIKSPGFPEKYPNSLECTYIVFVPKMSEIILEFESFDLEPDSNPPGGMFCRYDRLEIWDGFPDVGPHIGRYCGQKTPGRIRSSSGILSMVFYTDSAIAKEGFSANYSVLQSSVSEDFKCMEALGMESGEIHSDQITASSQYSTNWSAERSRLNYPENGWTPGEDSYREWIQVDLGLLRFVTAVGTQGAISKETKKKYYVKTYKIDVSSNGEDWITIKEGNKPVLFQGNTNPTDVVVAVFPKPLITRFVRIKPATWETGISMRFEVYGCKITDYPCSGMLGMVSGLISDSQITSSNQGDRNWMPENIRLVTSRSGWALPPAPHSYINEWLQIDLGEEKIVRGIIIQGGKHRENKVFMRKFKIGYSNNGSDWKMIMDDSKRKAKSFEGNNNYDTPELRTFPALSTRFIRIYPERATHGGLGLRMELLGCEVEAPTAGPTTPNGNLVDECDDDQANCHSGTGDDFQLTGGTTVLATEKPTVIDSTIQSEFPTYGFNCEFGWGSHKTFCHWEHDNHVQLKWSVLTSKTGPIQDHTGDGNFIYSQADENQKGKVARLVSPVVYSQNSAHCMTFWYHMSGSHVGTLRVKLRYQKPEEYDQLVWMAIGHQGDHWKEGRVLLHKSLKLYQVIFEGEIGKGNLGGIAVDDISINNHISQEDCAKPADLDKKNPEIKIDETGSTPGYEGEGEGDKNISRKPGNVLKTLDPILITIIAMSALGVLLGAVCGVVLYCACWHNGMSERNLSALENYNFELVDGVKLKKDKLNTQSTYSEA

The assay has as its target Neuropilin-1 (Homo sapiens) (UniProt O14786). As to the kind of experiment: blockers of CendR peptide binding to NRP-1 – biochemical, FP and AlphaScreen panel, dose response (AID 651650). The note with it: NRP-1 b1b2 / RPARPAR peptide binding, FP or AlphaScreen; run 1, at 100 µM (top of the series).
What is called inhibition is the change of the read-out against control, counted positive when it falls. `CCc1cccc(NC(=O)CCc2c(C)nn(-c3ccc(N4CCOCC4)nn3)c2C)c1`: the inhibition came out at 75.8%. For `CCn1c(SCC(=O)c2ccccc2)nnc1-c1cccs1`, the inhibition is 45.2%. Then `CC(=O)NC(c1cccc(F)c1)c1nc(-c2cccc(C(F)(F)F)c2)cs1` (stereo not drawn), with 9.72%; and `COc1ccc([C@H]2/C=C\CN(S(C)(=O)=O)[C@@H](C)C(=O)N2Cc2ccc(F)cc2)cc1`, with 28.8%; and `Cc1ccc(Nc2c(-c3ccccc3O)nc3ncccn23)cc1`, with 19.2%. Consider `Cc1onc(-c2ccc(Cl)cc2Cl)c1-c1csc(COc2ccccc2)n1`, for which the inhibition was found to be 65.6%. The figure for `CCn1ncc(Br)c1C(=O)N(C)C12CC3CC(CC(C3)C1)C2` is 41.8%; for `CN1C(=O)c2oc3ccccc3c(=O)c2C1c1ccccn1` (stereo not drawn) it is 82.2%.

For `CCc1onc(C)c1C(=O)Nc1cc(C)ccc1OC`, the inhibition came to 95.6%. For the compound `NC(=O)C(c1ccc(Cl)cc1Cl)c1ncc(C(F)(F)F)cc1Cl` (stereo not drawn), the inhibition was 88.6%.

Regarding `NC(=S)NNC(=S)Nc1ccccc1`, the inhibition was 9.47%. Then `Cc1onc(-c2ccccc2)c1C(=O)Nc1c(C)n(C)n(-c2ccccc2)c1=O`, with 28.1%.

For the compound `CN(c1ccccc1)S(=O)(=O)c1cccc(NC(=O)CSc2nncn2C)c1`, the inhibition was 21.8%.

Take `COc1ccc(/C=N/NC(=O)c2ccccc2Cl)cc1CSc1nc2ccccc2s1`: the inhibition worked out at 28.7%.

Turning to `O=C1CCCN1CCCNC(=S)Nc1ccc(Cl)cc1Cl`, the inhibition stood at 19.7%. Consider `CC(C)NC(=O)c1c(CSc2ccccc2)noc1C(=O)NCc1ccccc1`, for which the inhibition amounted to 49%. The figure for `O=C(CSc1nnc(CNC(=O)C23CC4CC(CC(C4)C2)C3)n1-c1ccccc1)Nc1ccc(F)cc1` is 4.39%. As to `COc1ccc(Cn2c(C3CC3)nc3ccc(NC(=O)c4cccnc4)cc3c2=O)cc1`, the inhibition amounted to 88.1%.

Regarding `COc1ccc(-c2noc(CN(C(=O)c3ccc4c(c3)OCO4)C(C)C)n2)cc1`, the inhibition stood at 27.6%.

With `CCCS(=O)(=O)N1CCC(Cc2ccc(OC)cc2)(C(=O)OCC)CC1`, the inhibition is -57.8%. As to `O=C(NCc1ccccc1)C(c1cccnc1)N(C(=O)c1ccccn1)c1ccccc1F` (stereo not drawn), the inhibition was 43.9%. For `Cc1[nH]n(-c2ccccc2)c(=S)c1C=Nc1cccc([N+](=O)[O-])c1`, the inhibition was 14.4%. In the case of `COC(=O)c1ccn(C(=O)c2ccc(Cl)cc2)n1`, the inhibition came out at 39.2%. `CCCCN(c1ccccc1)S(=O)(=O)c1ccc2c(c1)CCN2C(=O)CCC(=O)O`: the inhibition worked out at 8.36%. For `Cc1cccc(N(CC(=O)NC2CCCC2)C(=O)CS(=O)CC(=O)Nc2ccc3c(c2)OCO3)c1C` (stereo not drawn), the inhibition was found to be 49%. `CC(C)(C)C(=O)c1cnc(Nc2ccccc2)s1`: the inhibition is -10.5%. Take `c1ccc(OCCCN2CCCC2)cc1`: the inhibition was 53.9%. For `O=C(NCCCN1CCOCC1)c1ccc2c(=O)n(-c3ccc(F)c(Cl)c3)c(=S)[nH]c2c1`, the inhibition is 35.9%.

Consider `CCCCOC(=O)c1ccc(NS(=O)(=O)c2cc(-c3nnnn3CC)ccc2OC)cc1`, for which the inhibition stood at 44.5%.

On to `C[C@@H](NC(=O)c1[nH]cnc1C(=O)Nc1cccc(Cl)c1)c1ccccc1`, for which the inhibition stood at 54.3%. In the case of `c1ccc2c3n(nc2c1)CCCO3`, the inhibition worked out at 27.6%. For the compound `O=C(O)CSc1nnc(-c2ccc(Cl)cc2Cl)n1-c1ccc(Cl)cc1`, the inhibition was 74.1%.

On to `Cn1cnc2cc(NC(=O)c3ccco3)ccc21`, for which the inhibition was 77.5%. For the compound `CC1(C(=O)NCc2cccc3ccccc23)CCN1Cc1cccc2c1OCO2` (stereo not drawn), the inhibition is 21%.

Take `FC(F)(F)C1CC(c2cccs2)Nc2ncnn21` (stereo not drawn): the inhibition is 46%. `O=C(CSc1nc(O)c(Cc2ccccc2)c(=O)n1-c1ccccc1)N1CCOCC1`: the inhibition was -18.5%. The figure for `CC(CN1CCCCC1)OC(=O)c1ccc(Cl)cc1Cl` (stereo not drawn) is 30.1%; for `C=CCOc1c(CNc2ncn[nH]2)cccc1OCC` it is 33.2%.
